# Pf growth 48h = inhibits P. falciparum growth in the first generation, 48 h. P. falciparum luciferase growth in erythrocytes, 48 h. Potency, µM (doses to about 28.7 µM), for the others: top-dose activity change, negative = inhibition, usual class: inhibitors. 310,000 compounds, 5.9% hits; note: potency is the fitted concentration of half-maximal effect; % is set by controls: 0 for no effect and ±100 for the full control effect
#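 Read-out is firefly luciferase luminescence from an integrated reporter in P. falciparum, so falling signal marks reduced parasite growth. Infected erythrocytes were at 2% hematocrit and 0.1% parasitemia (final) in Albumax-supplemented RPMI 1640.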
# Cycloheximide cs = affects cycloheximide protein synthesis inhibition readout, counter-screen; 300,000 compounds, 12% hits; AID 2314; max response, %; cell reporter, cycloheximide protein synthesis inhibition counterscreen; in the data active = max response mostly above about 13%, no sharp cut-off; inactive = mostly below about 14%; note: read at 38.3 µM for the half of the compounds with a filed dose; 0% is about no effect
# Sm TGR inh = inhibitors of Schistosoma mansoni thioredoxin glutathione reductase; Q962Y6; purified TGR, DTNB reduction, TNB absorbance 405 nm; Potency, µM (top dose mostly 114 µM), without a hit: at the top dose activity change, negative = inhibition, usual class: inhibitors; 360,000 compounds, 3% hits; AID 485364; note: potency is the fitted concentration of half-maximal effect; % is set by controls: 0 for no effect and ±100 for the full control effect; nearly all actives have a fitted effect of over 60% in size
#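 First, TGR (20 nM dispensed) and NADPH were mixed with compound. Second, a 15 min room-temperature incubation followed. Third, further NADPH and then DTNB were added to start the reaction. Finally, TNB absorbance was monitored kinetically.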
# Shiga inhibitor = inhibitors of Shiga toxin in Vero cells; Vero cells, Shiga toxin protein synthesis inhibition reporter; inhibition, % at 38.7 µM; 290,000 compounds, 9.2% hits; in the data active = inhibition mostly above about 28%, no sharp cut-off; inactive = mostly below about 43%; note: 0% is about no effect
# Pf growth 96h = inhibits malaria parasite growth, 96 h; P. falciparum luciferase reporter growth, 96 h; Potency, µM (series often up to 28.7 µM), without a hit: at the top dose activity change, negative = inhibition, actives largely listed as inhibitors; 320,000 compounds, 6.9% hits; AID 504834; note: potency is the fitted concentration of half-maximal effect; % is set by controls: 0 for no effect and ±100 for the full control effect
#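 Readout is luminescence from an integrated firefly luciferase in P. falciparum. Red cells, 2% hematocrit and 0.05% parasitemia final, were cultured with compound through two parasite generations (96 hours) at 37 C, 5% CO2.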
# NS1 inh = inhibitors of influenza NS1 protein function. Potency, µM (highest dose often 46.1 µM), without a hit: at the top dose activity, positive = more growth. 270,000 compounds, 0.4% hits. AID 2326; calls by dose curve; note: potency is the fitted concentration of half-maximal effect; actives are rising curves; nearly all actives have a fitted effect of over 50% in size
#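 A cell-based growth assay was used: compounds that relieve NS1-induced slow growth of budding yeast raise OD600. Assay medium was yeast nitrogen base with ammonium sulphate and -URA supplement, pH 6.0, with 2% galactose.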
# Starred values were filed as active, the others as inactive; i = inactive; ? = inconclusive; / = no result given; [ ] = remark or other dose. An excerpt weighted towards active compounds, which were near 21% of everything screened. Unless noted, calls come from the whole dose curve; as a rule, active = well fitted curve in the direction sought with a large enough effect; inconclusive = small, poorly fitted or top-dose-only effect, or another doubt; inactive = no such curve, though single readings can be large; an effect the other way counts as inactive or inconclusive.
SMILES,Pf growth 48h,Cycloheximide cs,Sm TGR inh,Shiga inhibitor,Pf growth 96h,NS1 inh
Nc1cc(-c2ccc(Br)cc2)nn1Cc1ccccc1,14.6%,53.6*,6.5%,91.0*,12.8%,?
O=C1/C(=C/c2ccco2)Oc2c1ccc(O)c2CN1CCCCC1,?,-4.3,?,-12.7,?,13.8%
CCCC(=O)NC(=S)c1c(C)n(C)n(-c2ccccc2)c1=O,0.0%,-1.8,4.3%,-4.7,-2.1%,-1.5%
Cc1ccc(NC(=O)c2cc3ccccc3oc2=O)cc1S(=O)(=O)N(C)C,298.2%,0.3,4.5%,-21.6,i,/
C=CCN(CC=C)C(=S)NC(=O)Cc1cccc2ccccc12,?,3.8,11.7%,6.5,4.15µM*,-6.3%
NC(=O)c1ccccc1OCCOc1ccc(Br)cc1,14.9%,17.2*,-12.2%,56.5*,-65.3%,-34.6%
CC1(C)CC(N2CCCC2)=CC(=[N+]2CCCCCC2)C1,?,4.2,-8.3%,-4.7,-19.8%,/
COc1cc(C2C(C#N)=C(N)N(N(C)C)C3=C2C(=O)CC(C)(C)C3)cc(OC)c1OC (stereo not drawn),-15.7%,-3.2,-8.1%,-3.9,?,2.6%
COc1cc(NC(=O)C2CCCC2)c(OC)cc1Cl,/,-1.9,-1.1%[11.4 µM],-18.1,9.28µM*,-11.5%
CN1/C(=C/c2cccc[n+]2C)Sc2ccccc21,1.17µM*,7.0,-9.8%,22.7,2.5%,-6.0%
COc1ccc(S(=O)(=O)Cc2ccc(C(=O)NCc3ccccc3OC)o2)cc1,4.9%,-5.8,-19.8%,-5.8,?,20.0%
Cc1cccc(N/N=C/c2ccc(C)s2)c1,?,40.1*,-14.5%,80.0*,?,-5.8%
CCC(=O)NC(=S)Nc1cccc(Cl)c1N1CCCCC1,11.7µM*,5.6,0.0%,17.5,7.38µM*,15.8%
CC(=O)Nc1cccc(NC(=O)c2c(-c3ccccc3Cl)noc2C)c1,-2.9%,5.5,4.6%,-14.9,51.8%,-7.8%
COc1ccc(NC(=S)NC(=O)c2ccc(Br)o2)cc1,0.0%,67.1*,8.91µM*,96.4*,23.1%,3.0%
CCOc1ccc(C(C)C)cc1S(=O)(=O)n1ccnc1C,?,-2.2,-9.3%,-12.5,-34.9%[1.15 µM],-38.1%
O=C1CC(Nc2ccc(N3CCOCC3)cc2)C(=O)N1Cc1ccccc1 (stereo not drawn),6.7%,1.5,20µM*,33.3,?,15.1%
Cc1ccc(OCCCCn2c(-c3ccc(Cl)cc3)nc3ccccc3c2=O)cc1,/,/,1.3%,/,/,/
CC(C)Oc1cccc(C(=O)C2CCCN(S(C)(=O)=O)C2)c1 (stereo not drawn),43.6%,9.4,0.8%,3.5,3.7µM*,2.7%
CCOC(=O)[C@H]1[C@H]2COc3cc(OC)ccc3[C@@H]2N2C(=O)c3cc(F)ccc3NC(=O)[C@@]12C,9.28µM*,/,2.0%,/,10.4µM*,/
COc1ccc(NC(=O)c2cc(OC)c(OC)c(OC)c2)cn1,0.1%,8.1,?,4.9,/,-5.7%
COc1cc(/C=N/OCC(=O)NC2CCCCC2C)ccc1OCc1ccc(Cl)cc1 (stereo not drawn),109.6%,56.1*,7.6%,150.1*,42.6%,13.7%
COc1ccc(C(=O)NCCCc2ccccc2)cc1OC,-4.1%,14.0*,-5.8%,/,?,-11.8%
Cc1cccc(OCc2nnc(SCC(=O)Nc3cccc(C(=O)N4CCOCC4)c3)o2)c1C,-4.1%,-1.7,2.8%,-8.0,0.2%,-13.7%
C/C(=C\C(=O)c1ccc(Br)cc1)NCc1ccccc1,/,18.7*,0.9%,62.2,-4.9%,-5.7%
Oc1ccc(-c2cn3cc(C(F)(F)F)ccc3n2)cc1,82.7%,9.8,3.3%,18.0,79.8%,-3.4%
O=C1c2ccccc2C(=O)N1C/C=C/CN1C(=O)c2ccccc2C1=O,107.8%,1.2,0.4%,-15.7,/,12.6%
Cc1ccc2oc(=O)c(/C=C(\O)c3cccs3)nc2c1,2.8%,72.4*,-19.6%,77.1*,?,-1.3%
CCOC(=O)CCSc1nc(C)c2cc(OC)ccc2n1,313.5%,51.2*,5.0%,79.9*,443.3%,2.7%

# Bioassay records as filed in PubChem.
